Source: article PMC7819943, “Rice protein-binding microarrays: a tool to detect cis-acting elements near promoter regions in rice”
The full ranking holds about 35,000 sequences; the median of “fluorescence intensity (a.u.)” is about 10,000, and the highest 2% start at about 52,000. Many of the other results were omitted from the sample, so the highest values are more common in it than they were.

target: T1, OsWOX13 (Oryza sativa, UniProt Q5QMM3 1-267); assay: protein-binding microarray (RPBM); PBS, 2% BSA, 51.3 ng/ul salmon testes DNA, 50 uM zinc acetate, 200 nM TF, 25 C, 1 h; high values mean tight binding; settings: protein: recombinant; tags: N-terminal polyhistidine and DsRed monomer fusion (pET32a); label: CyDye5-dUTP incorporated in the synthesized complementary strand; 3' TTTTT single-stranded linker to array surface; dsDNA, one strand shown
T1 sequence: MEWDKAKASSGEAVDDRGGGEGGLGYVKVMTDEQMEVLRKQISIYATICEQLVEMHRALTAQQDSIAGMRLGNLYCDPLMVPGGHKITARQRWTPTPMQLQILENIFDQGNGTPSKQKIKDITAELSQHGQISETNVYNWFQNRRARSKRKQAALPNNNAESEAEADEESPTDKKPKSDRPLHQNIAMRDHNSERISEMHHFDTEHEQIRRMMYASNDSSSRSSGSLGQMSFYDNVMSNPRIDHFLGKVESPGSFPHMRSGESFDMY
Summary of the method: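 The binding signal is fluorescence intensity per array feature (arbitrary units). Readings came from an Axon 4000B scanner after a washed, 2% BSA-blocked, double-stranded custom Agilent array had been incubated for 1 h at 25 °C with 200 nM protein and 50 µM zinc acetate. The protein was a Ni–NTA-purified transcription factor fused N-terminally to polyhistidine and DsRed, expressed in E. coli BL21-CodonPlus.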

| Sequence | binding signal |
| --- | --- |
| AGCAGCATAAATGCAATTAAATTTGTAGCAATCGAACATGCGGAGTCACCTAGTGCAG | 4680 fluorescence intensity (a.u.) |
| AAACATTAATTTGTTTTATAATATATTATAAATGACTATACGGAGTCACCTAGTGCAG | 15500 fluorescence intensity (a.u.) |
| GAAATTGATTTATCCAGGGAAACTGTCGTGACAAATTTCGCGGAGTCACCTAGTGCAG | 49300 fluorescence intensity (a.u.) |
| GTTTTGATAAATTGATTTAAAACGCTTTATAAGAAGTGTCCGGAGTCACCTAGTGCAG | 43800 fluorescence intensity (a.u.) |
| ACCAATATATATATACTAATTAAATTTGTGGAACTTGGATCGGAGTCACCTAGTGCAG | 4420 fluorescence intensity (a.u.) |
| TCGTGATTAGAATCTTAATCTCTAGCCTGTCTTTGCTTGCCGGAGTCACCTAGTGCAG | 56200 fluorescence intensity (a.u.) |
| ACGTAATTATAATTATTTTATTGTGAGTTGTTTTATTACTCGGAGTCACCTAGTGCAG | 26500 fluorescence intensity (a.u.) |
| ATTTAAATCATCATCTATAGTCAATCTAATAGCTCACTCACGGAGTCACCTAGTGCAG | 8910 fluorescence intensity (a.u.) |
| CGATCAATCTCTCTTTATTTATTTGCAGATCGATCAACCTCGGAGTCACCTAGTGCAG | 5760 fluorescence intensity (a.u.) |
| AACAATTGACAAACTGATTCTGCTCGCCTCTGTCCCCTTTCGGAGTCACCTAGTGCAG | 46800 fluorescence intensity (a.u.) |
| TACAATTGATTATGTAAAGTTTGTGTCTTGTACTAGAGGGCGGAGTCACCTAGTGCAG | 43900 fluorescence intensity (a.u.) |
| ACGTTATTAATTACTTAGTACTACTATGAGTTAACTATGGCGGAGTCACCTAGTGCAG | 18500 fluorescence intensity (a.u.) |
| TATTCTGATTGGAACTTATGAGTCTTGAATTCTTGATTCTCGGAGTCACCTAGTGCAG | 39000 fluorescence intensity (a.u.) |
| TATAATTTAAATTTAACTAAATTAATGGTATTACAGATGTCGGAGTCACCTAGTGCAG | 58500 fluorescence intensity (a.u.) |
| CCATCGTAATTGATCGAAAACTGACAACATGTTAGGGTTGCGGAGTCACCTAGTGCAG | 12700 fluorescence intensity (a.u.) |
| TCTAAACTGATAATTGCAAATTGTAATTGATAGCATTGAGCGGAGTCACCTAGTGCAG | 63700 fluorescence intensity (a.u.) |
| TGTTACATATAATGAAATTAATTTGGTATTGTAGATGTTGCGGAGTCACCTAGTGCAG | 13600 fluorescence intensity (a.u.) |
| CCTGTTGATTGGATATCTGGAACCTGAAATCCTGAATACGCGGAGTCACCTAGTGCAG | 55800 fluorescence intensity (a.u.) |
| GGTAATTTGTCCGGTATTGAAAGTTTAGGGTGAGCAATGTCGGAGTCACCTAGTGCAG | 22900 fluorescence intensity (a.u.) |
| ATGAATAAGCTATTAGATTGACTATAGATAAATTGGAGCTCGGAGTCACCTAGTGCAG | 18200 fluorescence intensity (a.u.) |
| GATAACTGGATTCATCTGTCTCCTCAACGTGTGGTCTGTACGGAGTCACCTAGTGCAG | 19900 fluorescence intensity (a.u.) |
| GCTCTAAGGGTGGGTTTTGATGGGAGGTTTTGGATGGATACGGAGTCACCTAGTGCAG | 6370 fluorescence intensity (a.u.) |
| ACAGAGAGAGGTAGGTGATTGATAATAAGAAAGAAGGGAACGGAGTCACCTAGTGCAG | 13000 fluorescence intensity (a.u.) |

| Sequence | binding signal |
| --- | --- |
| TTATCCAAAACGTCAATTAATATAGAACTAGAGTGAGTACCGGAGTCACCTAGTGCAG | 4500 fluorescence intensity (a.u.) |
| TTGATTGCTTGTTTGATTGGTGGTTCTTGAGCGAGAAGAGCGGAGTCACCTAGTGCAG | 63300 fluorescence intensity (a.u.) |
| ATATGATAGAAAAGTTGTGTATGTATGAAATGTTTGATGTCGGAGTCACCTAGTGCAG | 9060 fluorescence intensity (a.u.) |
| ATTAATTATTTATTTCTTATATTACAGATTTTCAGTATATCGGAGTCACCTAGTGCAG | 18600 fluorescence intensity (a.u.) |
| TATAATTGATGTACATCGATGATTAATTCTCTAACAGATCCGGAGTCACCTAGTGCAG | 62300 fluorescence intensity (a.u.) |
| GCTTGACGACACCATTCGGATTGTTCCATCACTTCCATACCGGAGTCACCTAGTGCAG | 3540 fluorescence intensity (a.u.) |
| TTACAGATTGGCCCCTGTATTTCTCTCTCTCGTCTCTCCTCGGAGTCACCTAGTGCAG | 24800 fluorescence intensity (a.u.) |
| TTCTCTAATTGGTAATTCATGATTAATCACTCCTACTTTACGGAGTCACCTAGTGCAG | 48000 fluorescence intensity (a.u.) |
| CATTTACTAATTTGTTTGCTTGATTGTCCTGGCGAAATTGCGGAGTCACCTAGTGCAG | 40000 fluorescence intensity (a.u.) |
| AGCTGATCTATCCAAATTGGTGAAACTAATTGTAAATTCTCGGAGTCACCTAGTGCAG | 11000 fluorescence intensity (a.u.) |
| TTCTGTAATTGATGCTCCTGCATTTTAGTGTATAAGTGTACGGAGTCACCTAGTGCAG | 36500 fluorescence intensity (a.u.) |
| ATAATTTGATCAAATTACATGTGATTTTGTGAAATTTACACGGAGTCACCTAGTGCAG | 39700 fluorescence intensity (a.u.) |
| TCACATTGATATTAATTAATCTAGATAAATATATATATGTCGGAGTCACCTAGTGCAG | 17200 fluorescence intensity (a.u.) |
| GTTTTCCTAATTAATTGCTAGCTCGATTTGCTCGGTGATCCGGAGTCACCTAGTGCAG | 29900 fluorescence intensity (a.u.) |
| GCAATTTGATTTGGCCTGTATATTATTATGTGCAGGGTTCCGGAGTCACCTAGTGCAG | 13800 fluorescence intensity (a.u.) |
| CTCAACATGAACTTCTTGATTACCTGTGACCCAGCCACGGCGGAGTCACCTAGTGCAG | 3150 fluorescence intensity (a.u.) |
| TTATAATTGACACTACGAGAATGGGTCTTTACTGCCGGTTCGGAGTCACCTAGTGCAG | 57700 fluorescence intensity (a.u.) |
| TTATATAGTTACCAAAATTTGACAGCAAACTAAATGTAGCCGGAGTCACCTAGTGCAG | 3680 fluorescence intensity (a.u.) |
| CTGTGATAATCTGTCTTCCTGTGATACCAGCACTGTTTCCCGGAGTCACCTAGTGCAG | 3340 fluorescence intensity (a.u.) |
| GCTGTTTGATCCATAATTTATCCGCGCGTCGTCACTCCGACGGAGTCACCTAGTGCAG | 5840 fluorescence intensity (a.u.) |
| TTTCTTGATTTGGTTGGGATTGGTTGTTCTTGGGCTTATCCGGAGTCACCTAGTGCAG | 24600 fluorescence intensity (a.u.) |
| AGCCCGATAATTAGATTGATTATAGACATGACTACATATACGGAGTCACCTAGTGCAG | 18200 fluorescence intensity (a.u.) |
| GTCAATTTAGATTGCCGCGCTTACAATTAGTTCTCAGGAACGGAGTCACCTAGTGCAG | 15100 fluorescence intensity (a.u.) |
